Most compounds without a hit are left out; they make up all but 3% or so of the library.
GALC G270D up = raises human GALC G270D mutant activity in cells | 145M-Twi-hGALC-G270D cells (Twitcher mouse brain line with human GALC G270D), HMU-beta-Gal fluorescence, 48 h | actives 0.1% (n = 45,000) | AID 1159614 | Potency, µM (top dose mostly 57.5 µM), most hits filed as activators; note: 0% is about no effect; nearly all actives have a fitted effect of over 65% in size
Target sequence (P54803 whole entry G286D): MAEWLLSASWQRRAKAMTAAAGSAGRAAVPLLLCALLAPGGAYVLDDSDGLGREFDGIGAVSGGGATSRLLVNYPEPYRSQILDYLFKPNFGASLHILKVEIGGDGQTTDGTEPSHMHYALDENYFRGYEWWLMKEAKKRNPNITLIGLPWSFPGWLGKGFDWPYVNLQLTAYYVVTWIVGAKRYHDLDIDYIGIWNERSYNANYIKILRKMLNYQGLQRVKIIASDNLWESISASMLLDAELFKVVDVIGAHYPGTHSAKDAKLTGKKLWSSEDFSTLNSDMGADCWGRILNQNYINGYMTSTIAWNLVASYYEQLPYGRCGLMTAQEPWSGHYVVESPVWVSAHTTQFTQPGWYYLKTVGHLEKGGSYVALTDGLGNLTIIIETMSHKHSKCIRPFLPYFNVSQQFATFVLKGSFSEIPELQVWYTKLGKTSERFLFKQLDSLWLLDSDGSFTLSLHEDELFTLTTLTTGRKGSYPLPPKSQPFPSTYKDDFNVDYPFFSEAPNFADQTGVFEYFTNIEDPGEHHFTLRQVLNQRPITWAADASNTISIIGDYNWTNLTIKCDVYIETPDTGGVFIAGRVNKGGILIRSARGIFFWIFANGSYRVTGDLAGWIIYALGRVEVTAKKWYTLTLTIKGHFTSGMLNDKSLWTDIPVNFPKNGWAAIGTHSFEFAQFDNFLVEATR
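Live 145M-Twi cells (Twitcher mouse brain-derived, GALC-null) stably expressing human GALC-G270D, with a wild-type GALC line, were compound-treated. Residual GALC activity was then read as fluorescence from 0.1 mM final HMU-β-gal at pH 5.2; higher signal means activation.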
p53null 39C tox = selectivity test: cytotoxicity in p53 null cells, nonpermissive temperature; AID 904; H1299 p53-null (neo) cells, 39C, ATPlite viability, 24 h; Potency, µM (titrated, usually from 46.1 µM), for inactives: top-dose activity, negative = cell killing, actives largely listed as cytotoxic; actives 0.97% (n = 55,000);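 note: 0% = DMSO only and -100% = full killing by 100 µM tamoxifen; nearly all actives have a fitted effect of over 50% in size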
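Concentration-response (up to 46 uM) was run for 24 h at the nonpermissive 39C on H1299-p53A138V or H1299-neo cells. ATP content was measured with ATPlite luminescence. AC50 values were Hill-modeled after normalizing between DMSO and 100 uM tamoxifen killing.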
p53null 32C kill = p53 null cell cytotoxicity, permissive temperature; AID 903; Potency, µM (doses to about 46.1 µM), for inactives: at the highest dose activity change, negative = cytotoxicity, most hits filed as cytotoxic; H1299-neo p53 null cells, ATP luminescence, 24 h, 32C; actives 0.62% (n = 55,000);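 note: 0% = DMSO only and -100% = full killing by 100 µM tamoxifen; nearly all actives have a fitted effect of over 55% in size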
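AC50 values derive from Hill modelling of qHTS concentration-response data (up to 46 uM) in H1299-neo cells. Cells were treated 24 h at 32C following overnight attachment at 37C; viability was read as cellular ATP.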
PMP22 txn = PMP22 gene transcription modulation. S16 Pmp22-F2sN Schwann cells, FLuc/NLuc coincidence luminescence, 24 h. Potency, µM (series often up to 57.5 µM), inactives show top-dose activity change, negative = inhibition, usual class: inhibitors. actives 2% (n = 43,000). AID 1508649; active = clear falling dose curves in both reporters; inconclusive = both reporters move, but less clearly or upward; inactive = either reporter flat; the % is the NLuc reporter signal; note: % is set by controls: 0 for no effect and ±100 for the full control effect
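S16 Schwann cells carrying FLuc/NLuc coincidence reporter in the Pmp22 3' UTR treated with compound 24 h at 37C; FLuc then NLuc luminescence read sequentially by dual-luciferase reagents.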
mTORC1 inh = mTORC1 pathway inhibition measured by phospho-rpS6 | Tsc2-/- p53-/- MEF, phospho-rpS6 immunofluorescence/PI, 24 h | Potency, µM (highest dose often 38.3 µM), for the others: at the highest dose activity change, negative = inhibition, usual class: inhibitors | AID 493208 | actives 0.78% (n = 44,000);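 note: plate controls were DMSO for no effect and rapamycin for full effect; nearly all actives have a fitted effect of over 50% in size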
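Tsc2-/-, p53-/- MEFs (empty-vector stable line) in DMEM + 10% FBS were treated with compounds 24 h at 37 degree Celsius, fixed, and immunostained for phospho-rpS6 (Alexa-488) with propidium iodide counterstain. Laser-scanning cytometry gave % positive cells, normalized against 7.5 nM rapamycin and DMSO.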
S16 F2sN tox = toxic to S16 Pmp22-F2sN Schwann cells; S16 Pmp22-F2sN Schwann cells viability, CellTiter-Glo, 24 h; Potency, µM (highest dose often 57.5 µM), for the others: at the top dose activity change, negative = cytotoxicity, usual class: cytotoxic; actives 0.48% (n = 43,000); AID 1508642; note: % is set by controls: 0 for no effect and ±100 for the full control effect; nearly all actives have a fitted effect of over 65% in size
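Used to flag compounds lowering reporter output through toxicity, this quantitative HTS measures ATP-based CellTiter-Glo luminescence in S16 Pmp22-F2sN Schwann cells after 24 h compound exposure at 37C.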
* marks the source's active call; other numbers are inactive results; i = inactive; ? = inconclusive; . = no result given; [ ] = dose if it differs, or a comment. Unless noted, calls come from the whole dose curve; as a rule, active = well fitted curve in the direction sought with a large enough effect; inconclusive = small, poorly fitted or top-dose-only effect, or another doubt; inactive = no such curve, though single readings can be large; an effect the other way counts as inactive or inconclusive. Potency is the fitted concentration of half-maximal effect.

SMILES | GALC G270D up | p53null 39C tox | p53null 32C kill | PMP22 txn | mTORC1 inh | S16 F2sN tox
COC[C@@H](c1ccc(C(F)(F)F)cc1)N1CCN(C2(C)CCN(C(=O)c3c(C)ncnc3C)CC2)C[C@H]1C | i | . | . | . | . | .
COC(=O)c1c(NC(=O)CN2CCN(S(=O)(=O)c3ccccc3)CC2)sc2c1CCC(C)C2 (stereo not drawn) | . | 21% | . | . | . | .
CC(=O)N1c2ccc(S(=O)(=O)NCC3CCC(C(=O)Nc4ccc(C)cc4)CC3)cc2CC1C (stereo not drawn) | i | -20% | 3% | -29% | -4% | 0%
CCOC(=O)c1ccc(NC(=O)Nc2ccc3c(c2)OCCO3)cc1 | . | -4% | -5% | . | . | .
CCOc1ccc(NC(=O)CCc2c(C)nc3cc(-c4ccccc4OC)nn3c2C)cc1 | i | -17% | 0% | -56% | -6% | ?
Cc1ccc(-n2nc3c(N4CCC(C(=O)NCCc5ccccc5)CC4)nnc(C)c3c2C)cc1 | i | -28% | 11% | ? | -5% | 28µM*
COc1ccc(NS(=O)(=O)c2ccc3[nH]c4c(c3c2)CCCC4)c(OC)c1 | i | -27% | 31% | -36% | -8% | -1%
Cc1cncn1CCc1nc2c3ccccc3nc(SCC(=O)Nc3cccc(Cl)c3)n2n1 | i | ? | ? | ? | ? | 28µM*
Cc1cccc(C)c1Nc1c(-c2ccccn2)nc2c(C)cccn12 | i | -2% | 12% | ? | 6% | -14%
CC(=O)C1=C(c2cccc([N+](=O)[O-])c2)N(C(C)=O)n2c(nnc2-c2ccc(C)cc2)S1 | i | 2% | 3% | ? | 0% | 20%
CCOC(=O)C1CCCN(c2c(C(=O)c3ccc(C)cc3)cnc3ccc(OCC)cc23)C1 (stereo not drawn) | i | -7% | 2% | ? | -21% | -2%
CCCCS(=O)(=O)c1oc(-c2ccc(F)cc2)nc1S(=O)(=O)c1ccccc1 | i | ? | 18µM* | 2.4µM* | 2.9µM* | 4.5µM*
COc1ccccc1CNC(=O)CCCn1c(=O)c2cccn2c2ccccc21 | i | -16% | 0% | ? | 18µM* | -4%
CCC1=Nc2cc(C(=O)NC3CCC(C)CC3)ccc2Sc2ccc(C)cc21 (stereo not drawn) | i | 20% | 22% | 5.7µM* | ? | -3%
CCn1c(=O)c2cc(C(=O)NCCCN3CCC(C)CC3)sc2c2ccccc21 | i | ? | -1% | ? | ? | ?
CCOCc1cc(CN2CCN(c3cccc(C(F)(F)F)c3)CC2)c(O)c2ncccc12 | i | ? | ? | 4.5µM* | ? | ?
COc1cccc(/C=N/Nc2nnc(C)n2N)c1OCc1ccccc1Cl | . | 18µM* | . | . | . | .
COc1ccccc1C(=O)CC1(O)C(=O)N(CC(N)=O)c2ccccc21 (stereo not drawn) | i | ? | -1% | 2% | 14% | 4%
CCOC(=O)Cc1c(C)nc2c(-c3ccc(OC)c(OC)c3)c(C)nn2c1C | i | ? | 5% | 14µM* | 7% | ?
CCN(CC)CCn1c(=N)n(CC(O)COc2ccccc2C)c2ccccc21 (stereo not drawn) | i | 18µM* | -2% | ? | 12µM* | 28µM*
CCOc1ccccc1NC(=O)CCS(=O)(=O)c1ccc2c(c1)oc(=O)n2C | i | 28% | -6% | -16% | -11% | -19%
CCOC(=O)c1ccc(N2C(=O)c3n[nH]c(C)c3C2c2ccc(CC)cc2)cc1 (stereo not drawn) | i | 10% | 8% | 0% | 7% | 25%
CCOC(=O)c1nc(N2CCN(c3ccc(F)cc3)CC2)c2c(C)noc2n1 | i | 9% | 5% | 12% | 0% | 2%

High-throughput results deposited in PubChem by National Center for Advancing Translational Sciences (NCATS).
